Test results reported in PubChem BioAssay.
Calls of active or inactive are those of the source.

What was measured:
[1] = binders of probe aFSTL3 on microarray, primary screen, stem cell growth factor project, biochemical, small-molecule microarray, fluorescence 635/667 (AID 1064); conditions: higher = more signal;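 note: measures binding of the biotinylated anti-FSTL3 antibody to printed compounds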
[2] = binders from COS7 lysate, DM2A8 probe, primary screen, torsin A project, cell lysate, small-molecule microarray, fluorescence 635/667 (AID 1065); conditions: higher = more signal, COS7 lysate expressing mutant human TOR1A
[3] = binders of probe aFGF2 on microarray, primary screen, stem cell growth factor project, biochemical, small-molecule microarray, fluorescence 635/667 (AID 1067); conditions: higher = more signal;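 note: measures binding of biotinylated aFGF2 protein to printed compounds on slides; z-score merges feature fluorescence and signal-to-noise across triplicate slides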
[4] = binders of probe aFGF10 on microarray, primary screen, stem cell growth factor project, biochemical, small-molecule microarray, fluorescence 635/667 (AID 1071); conditions: higher = more signal;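 note: score merges 667 nm spot intensity and signal to noise from triplicate slides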
[5] = target: Neurogenic locus notch homolog protein 2 (Homo sapiens) (UniProt Q04721); assay: Notch2 binders on small-molecule microarrays, primary screen, biochemical, small-molecule microarray, 635 nm fluorescence, stem cell growth factors (AID 1073); conditions: Notch2 binding, higher = more signal
Neurogenic locus notch homolog protein 2 (Homo sapiens), sequence (Q04721 whole entry, looked up, canonical isoform): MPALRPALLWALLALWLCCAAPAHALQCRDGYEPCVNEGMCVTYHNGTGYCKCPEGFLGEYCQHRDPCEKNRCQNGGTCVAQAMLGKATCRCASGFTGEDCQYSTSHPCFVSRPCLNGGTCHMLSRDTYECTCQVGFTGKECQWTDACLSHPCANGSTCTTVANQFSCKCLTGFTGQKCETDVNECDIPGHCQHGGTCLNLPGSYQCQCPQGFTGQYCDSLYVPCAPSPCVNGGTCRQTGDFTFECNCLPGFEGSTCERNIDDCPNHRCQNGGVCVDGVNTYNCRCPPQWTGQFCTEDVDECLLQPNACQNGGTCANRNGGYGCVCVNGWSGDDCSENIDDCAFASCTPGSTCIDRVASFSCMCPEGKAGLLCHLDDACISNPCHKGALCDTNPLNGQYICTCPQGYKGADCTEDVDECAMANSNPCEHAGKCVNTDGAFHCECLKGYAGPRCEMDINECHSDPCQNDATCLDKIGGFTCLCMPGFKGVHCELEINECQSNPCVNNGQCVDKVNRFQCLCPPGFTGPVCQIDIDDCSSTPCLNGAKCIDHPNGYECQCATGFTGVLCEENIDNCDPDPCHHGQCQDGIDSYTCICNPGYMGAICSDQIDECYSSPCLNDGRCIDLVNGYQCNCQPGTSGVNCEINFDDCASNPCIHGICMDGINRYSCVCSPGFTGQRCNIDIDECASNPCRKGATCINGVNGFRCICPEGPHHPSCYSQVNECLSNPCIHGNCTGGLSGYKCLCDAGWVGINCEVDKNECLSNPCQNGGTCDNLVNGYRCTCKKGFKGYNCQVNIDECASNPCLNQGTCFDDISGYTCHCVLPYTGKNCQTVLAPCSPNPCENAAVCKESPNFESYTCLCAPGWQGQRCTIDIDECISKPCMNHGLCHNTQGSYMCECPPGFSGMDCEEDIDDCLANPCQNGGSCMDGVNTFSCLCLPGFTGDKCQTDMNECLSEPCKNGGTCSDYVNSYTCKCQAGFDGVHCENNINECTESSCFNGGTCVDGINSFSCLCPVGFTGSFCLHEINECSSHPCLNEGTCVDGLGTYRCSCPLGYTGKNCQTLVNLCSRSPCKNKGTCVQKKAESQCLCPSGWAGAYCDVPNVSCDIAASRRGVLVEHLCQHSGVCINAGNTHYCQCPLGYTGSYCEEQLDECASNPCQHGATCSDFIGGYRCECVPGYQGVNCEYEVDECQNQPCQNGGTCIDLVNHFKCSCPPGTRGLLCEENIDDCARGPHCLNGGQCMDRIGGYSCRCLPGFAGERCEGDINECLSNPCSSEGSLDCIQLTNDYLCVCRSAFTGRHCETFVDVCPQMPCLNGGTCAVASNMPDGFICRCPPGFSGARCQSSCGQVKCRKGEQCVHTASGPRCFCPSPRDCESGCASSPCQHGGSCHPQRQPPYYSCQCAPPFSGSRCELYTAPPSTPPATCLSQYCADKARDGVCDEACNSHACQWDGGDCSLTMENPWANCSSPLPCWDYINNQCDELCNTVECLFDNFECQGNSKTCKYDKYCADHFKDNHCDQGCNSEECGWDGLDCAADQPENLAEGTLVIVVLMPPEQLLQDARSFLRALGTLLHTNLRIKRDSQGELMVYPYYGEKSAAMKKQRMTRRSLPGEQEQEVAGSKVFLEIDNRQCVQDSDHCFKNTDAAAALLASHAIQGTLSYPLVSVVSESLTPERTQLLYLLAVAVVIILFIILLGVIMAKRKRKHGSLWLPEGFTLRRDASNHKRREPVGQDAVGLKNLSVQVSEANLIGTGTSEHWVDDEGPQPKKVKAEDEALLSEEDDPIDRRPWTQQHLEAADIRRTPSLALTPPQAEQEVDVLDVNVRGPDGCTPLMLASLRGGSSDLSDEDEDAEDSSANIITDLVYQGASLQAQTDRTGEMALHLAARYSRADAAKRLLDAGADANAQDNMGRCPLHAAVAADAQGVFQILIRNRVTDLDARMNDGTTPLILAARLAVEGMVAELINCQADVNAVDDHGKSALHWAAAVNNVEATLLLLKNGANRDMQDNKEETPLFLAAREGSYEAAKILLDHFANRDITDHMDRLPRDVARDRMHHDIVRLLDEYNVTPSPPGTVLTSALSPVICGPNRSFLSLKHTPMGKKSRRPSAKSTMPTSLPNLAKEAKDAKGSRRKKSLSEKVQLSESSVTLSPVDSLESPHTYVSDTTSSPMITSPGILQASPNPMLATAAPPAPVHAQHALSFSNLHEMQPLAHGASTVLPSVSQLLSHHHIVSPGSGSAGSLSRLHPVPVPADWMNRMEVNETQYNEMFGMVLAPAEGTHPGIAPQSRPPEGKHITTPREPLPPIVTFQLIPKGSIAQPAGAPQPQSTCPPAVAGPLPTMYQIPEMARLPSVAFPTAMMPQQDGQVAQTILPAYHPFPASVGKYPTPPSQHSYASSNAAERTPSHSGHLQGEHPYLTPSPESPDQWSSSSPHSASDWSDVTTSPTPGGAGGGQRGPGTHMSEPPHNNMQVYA

[6] = target: Pro-neuregulin-1, membrane-bound isoform (Homo sapiens) (UniProt Q02297); assay: NRG1 binders on small-molecule microarrays, primary screen, psychiatric disease protein project, biochemical, small-molecule microarray, fluorescence 635/667 (AID 1075); conditions: NRG1 binding, 635 nm fluorescence, higher = more signal;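 note: score combines 667 nm spot fluorescence with signal to noise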
[7] = tested on: Neuregulin-1 EGF-like domain; assay: binders of neuregulin-1 EGF-like domain, primary screen, biochemical, small-molecule microarray, 635 nm fluorescence (AID 1081); conditions: small-molecule microarray binding, higher = more signal;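 note: binding of the protein to compounds printed on small-molecule microarray slides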
[8] = FRG1 promoter luciferase signal modulators, primary screen, FRG1 inhibition for FSHD, cell-based, C2C12 myotubes, firefly/Renilla luciferase, luminescence (AID 1084); conditions: higher = more signal, called active from +8 up or from −8 down
[9] = binders of probe aFST on microarray, primary screen, stem cell growth factor project, biochemical, small-molecule microarray, fluorescence 635/667 (AID 1086); conditions: higher = more signal;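 note: score merges 667 nm fluorescence with signal-to-noise of each printed compound spot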
[10] = binders of probe aHhip on microarray, primary screen, stem cell growth factor project, biochemical, small-molecule microarray, fluorescence 635/667 (AID 1087); conditions: higher = more signal;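 note: score merges spot fluorescence at 667nm with spot signal to noise ratio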
[11] = tested on: PRMT1 (protein arginine N-methyltransferase 1); assay: PRMT1 binders on small-molecule microarrays, primary screen, biochemical, small-molecule microarray, 635 nm fluorescence (AID 1088); conditions: small-molecule microarray binding, higher = more signal;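 note: binding of Prmt1 protein to compounds spotted on small-molecule microarray slides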
[12] = yeast growth modulation, basal conditions, primary screen, YJM789 clinical isolate, OD600, 24 h (AID 1089);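 note: growth of clinical yeast isolate S. cerevisiae YJM 789 seeded 1000 cells per well; test concentration not given here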; conditions: S. cerevisiae YJM789 growth, higher = more signal, called active from +8 up or from −8 down
[13] = fission yeast growth modulation, primary screen, strain 972, OD600, 24 h, no modulator (AID 1090);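 note: basal condition with compound alone and no growth modifier present; test concentration not given here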; conditions: S. pombe 972 growth, higher = more signal, called active from +8 up or from −8 down
[14] = S. cerevisiae growth modulation with rapamycin, primary screen, strain BY4716, OD600, 96 h (AID 1091); conditions: higher = more signal, called active from +8 up or from −8 down; note: test concentration not given here
[15] = target: Torsin-1A-interacting protein 2 (Homo sapiens) (UniProt Q8NFQ8); assay: LULL1 binders on small-molecule microarray, primary screen, cell lysate, human LULL1 lysate, 635/667 nm fluorescence (AID 1092); conditions: hLULL1 lysate binding, 635 nm fluorescence, higher = more signal;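 note: probe is lysate of COS7 cells overexpressing human LULL1; score merges per-feature 667 nm fluorescence with signal-to-noise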
[16] = E. coli growth modulation, two-sided OD650, primary screen, E. coli filamentation project, strain DRC41, 24 h (AID 1093); conditions: OD650, 24 h, higher = more signal, called active from +8 up or from −8 down;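 note: MC1000 strain lacking acrAB efflux and sulA so SOS filamentation is blocked; test concentration not given here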
[17] = small-molecule microarray binders of probe aLefty2, primary screen, biochemical, biotinylated probe, 635/667 nm fluorescence (AID 1094); conditions: higher = more signal;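 note: score merges spot fluorescence near 667 nm with spot signal-to-noise ratio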
[18] = tested on: Noggin (protein binding on small-molecule microarray); assay: Noggin binders on small-molecule microarray, primary screen, biochemical, 635/667 nm fluorescence (AID 1095); conditions: 635 nm fluorescence, higher = more signal;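 note: score merges 667 nm feature fluorescence with signal to noise over triplicate slides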
[19] = target: Neurogenic locus notch homolog protein 3 (Homo sapiens) (UniProt Q9UM47); assay: NOTCH3 binders on small-molecule microarray, primary screen, biochemical, 635/667 nm fluorescence (AID 1096); conditions: NOTCH3 binding, 635 nm fluorescence, higher = more signal
Neurogenic locus notch homolog protein 3 (Homo sapiens), sequence (Q9UM47 whole entry, looked up): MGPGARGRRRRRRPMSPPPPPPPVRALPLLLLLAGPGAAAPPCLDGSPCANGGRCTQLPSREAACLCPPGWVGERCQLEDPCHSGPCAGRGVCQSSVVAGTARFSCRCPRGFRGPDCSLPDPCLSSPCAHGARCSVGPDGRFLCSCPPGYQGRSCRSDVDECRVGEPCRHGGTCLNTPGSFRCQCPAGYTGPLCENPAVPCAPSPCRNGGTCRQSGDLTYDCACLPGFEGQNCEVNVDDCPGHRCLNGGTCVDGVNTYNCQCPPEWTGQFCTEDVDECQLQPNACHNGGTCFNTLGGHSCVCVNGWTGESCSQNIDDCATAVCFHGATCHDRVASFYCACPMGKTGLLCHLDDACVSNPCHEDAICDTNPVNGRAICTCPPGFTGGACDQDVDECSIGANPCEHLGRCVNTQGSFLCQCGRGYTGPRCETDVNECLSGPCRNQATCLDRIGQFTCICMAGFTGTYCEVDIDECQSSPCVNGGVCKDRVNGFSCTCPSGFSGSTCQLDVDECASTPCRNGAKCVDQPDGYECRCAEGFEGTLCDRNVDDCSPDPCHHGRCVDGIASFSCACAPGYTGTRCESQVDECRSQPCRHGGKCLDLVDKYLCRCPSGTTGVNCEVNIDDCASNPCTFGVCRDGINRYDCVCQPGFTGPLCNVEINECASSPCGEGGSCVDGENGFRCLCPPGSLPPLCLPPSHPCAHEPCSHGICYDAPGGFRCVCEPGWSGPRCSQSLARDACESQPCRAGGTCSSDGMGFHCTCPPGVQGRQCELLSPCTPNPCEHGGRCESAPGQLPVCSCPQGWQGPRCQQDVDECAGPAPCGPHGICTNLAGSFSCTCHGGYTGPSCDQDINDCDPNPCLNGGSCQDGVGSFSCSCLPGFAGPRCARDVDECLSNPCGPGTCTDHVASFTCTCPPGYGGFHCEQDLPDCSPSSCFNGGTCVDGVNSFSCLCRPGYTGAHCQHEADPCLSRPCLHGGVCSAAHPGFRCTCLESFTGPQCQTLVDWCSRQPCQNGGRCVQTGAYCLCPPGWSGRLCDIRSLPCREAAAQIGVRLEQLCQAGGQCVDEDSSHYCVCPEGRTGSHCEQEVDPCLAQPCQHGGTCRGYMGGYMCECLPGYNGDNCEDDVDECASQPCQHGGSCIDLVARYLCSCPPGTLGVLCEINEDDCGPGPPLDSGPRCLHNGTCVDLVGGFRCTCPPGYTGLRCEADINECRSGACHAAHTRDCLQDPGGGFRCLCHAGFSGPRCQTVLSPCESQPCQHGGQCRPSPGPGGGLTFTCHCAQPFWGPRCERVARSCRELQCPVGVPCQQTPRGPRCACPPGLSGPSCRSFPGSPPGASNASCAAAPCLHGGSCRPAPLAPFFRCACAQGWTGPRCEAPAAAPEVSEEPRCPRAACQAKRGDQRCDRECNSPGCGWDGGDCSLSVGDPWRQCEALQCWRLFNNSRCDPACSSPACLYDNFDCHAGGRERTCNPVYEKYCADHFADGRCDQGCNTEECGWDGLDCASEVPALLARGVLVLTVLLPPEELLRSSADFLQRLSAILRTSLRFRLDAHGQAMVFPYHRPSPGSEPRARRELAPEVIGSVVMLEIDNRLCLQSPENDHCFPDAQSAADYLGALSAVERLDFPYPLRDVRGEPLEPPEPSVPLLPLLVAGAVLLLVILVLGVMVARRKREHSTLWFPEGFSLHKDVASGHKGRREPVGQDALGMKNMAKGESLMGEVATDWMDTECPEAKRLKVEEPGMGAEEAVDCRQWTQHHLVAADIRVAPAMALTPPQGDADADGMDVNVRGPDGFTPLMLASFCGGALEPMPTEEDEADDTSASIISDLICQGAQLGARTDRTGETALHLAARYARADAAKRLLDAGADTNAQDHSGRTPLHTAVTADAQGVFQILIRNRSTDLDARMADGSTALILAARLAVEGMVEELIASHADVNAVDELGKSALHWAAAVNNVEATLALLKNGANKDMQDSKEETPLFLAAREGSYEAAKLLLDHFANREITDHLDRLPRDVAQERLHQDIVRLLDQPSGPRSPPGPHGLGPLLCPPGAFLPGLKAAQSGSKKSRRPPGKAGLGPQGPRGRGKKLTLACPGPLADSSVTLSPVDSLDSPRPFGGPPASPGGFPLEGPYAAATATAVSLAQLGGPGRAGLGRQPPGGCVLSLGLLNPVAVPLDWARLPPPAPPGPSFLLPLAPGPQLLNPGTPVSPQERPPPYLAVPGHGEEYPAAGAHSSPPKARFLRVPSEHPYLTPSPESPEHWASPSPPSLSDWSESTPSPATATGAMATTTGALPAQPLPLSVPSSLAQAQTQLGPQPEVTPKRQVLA

[20] = small-molecule microarray binders of probe aEGFR, primary screen, biochemical, biotinylated probe, 635/667 nm fluorescence (AID 1097); conditions: higher = more signal;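 note: probe is a biotinylated anti-EGFR antibody binding compounds printed on slides; score combines fluorescence near 667 nm and signal to noise of each spot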

| Structure (SMILES) | composite z-score [1] | composite z-score [2] | composite z-score [3] | composite z-score [4] | composite z-score [5] | composite z-score [6] | composite z-score [7] | z-score [8] | composite z-score [9] | composite z-score [10] | composite z-score [11] | z-score [12] | z-score [13] | z-score [14] | composite z-score [15] | z-score [16] | composite z-score [17] | composite z-score [18] | composite z-score [19] | composite z-score [20] |
| --- | --- | --- | --- | --- | --- | --- | --- | --- | --- | --- | --- | --- | --- | --- | --- | --- | --- | --- | --- | --- |
| COCCCNC(=O)[C@@]1(Cc2ccccc2CN=[N+]=[N-])N=C(c2ccc(OCCCO)cc2)O[C@H]1c1ccccc1 | -0.102 | 2.1 | 0.0693 | 0.891 | 0.932 | 1.72 | 1.2 | -2.01 (inactive) | 1.82 | 0.28 | 1.54 | 1.06 (inactive) | 1.04 (inactive) | 11.6 (active) | 3.26 | 0.261 (inactive) | 0.0235 | 1.13 | 1.12 | -0.0267 |
| O=C(NCC(F)(F)F)[C@@H]1c2ccccc2C(=O)N(Cc2ccc(OC(F)(F)F)cc2)[C@H]1c1ccc(CO)cc1 | -0.0966 | 0.661 | -0.0595 | 0.41 | 0.8 | 1.33 | 1.1 | -1.76 (inactive) | 0.208 | -0.25 | 1.53 | -0.54 (inactive) | -0.046 (inactive) | -1.1 (inactive) | 1.81 | 0.583 (inactive) | -0.143 | 0.575 | 0.0891 | -0.0978 |
| CN1C(=O)C2C=CC(C(O)COCc3ccccc3)N(N(c3ccccc3)c3ccccc3)C2C1=O (stereo not given) | 0.0199 | -0.177 | 0.0472 | 0.631 | 1.55 | 1.29 | 1.03 | 0.0958 (inactive) | 1.1 | -0.0563 | 0.482 | 0.298 (inactive) | -1.86 (inactive) | 0.544 (inactive) | 2.11 | -0.0181 (inactive) | 0.388 | -0.419 | 0.894 | 0.726 |
| O=C1O[C@@H](c2ccccc2)[C@@H](c2ccccc2)N2[C@@H](c3ccc(O)cc3)[C@]3(C(=O)Nc4ccc(C#CC5(O)CCCCCC5)cc43)[C@@H](C(=O)NC[C@H](O)c3ccccc3)[C@H]12 | 0.107 | -0.363 | -0.0255 | 0.753 | -0.226 | 1.02 | 0.538 | 0.106 (inactive) | -0.405 | -0.236 | 1.26 | 0.21 (inactive) | -0.0625 (inactive) | 1.24 (inactive) | 2.05 | -0.255 (inactive) | -0.242 | -0.0578 | -0.0872 | -0.162 |
| COc1ccc([Si](C)(C)[C@@H]2[C@@H](CC(=O)N(CCO)Cc3ccccc3)O[C@]3(C(=O)N(Cc4cccc(N5CCOC5=O)c4)c4ccccc43)[C@H]2C)cc1 | -0.0388 | 1.02 | -0.117 | 0.476 | 0.0505 | 1.1 | 1.12 | -0.819 (inactive) | -0.0988 | -0.248 | 1.55 | -0.757 (inactive) | -0.21 (inactive) | 2.11 (inactive) | 1.96 | 1.37 (inactive) | -0.349 | 0.726 | 0.733 | -0.129 |
| O=C(NCc1ccccc1)[C@@H]1c2ccccc2C(=O)N(Cc2ccccc2C(F)(F)F)[C@H]1c1ccc(CO)cc1 | -0.234 | 0.55 | -0.0451 | -0.0459 | -0.927 | 0.48 | 1.25 | -3.23 (inactive) | -0.428 | -0.293 | 1.45 | 0.397 (inactive) | 0.234 (inactive) | -0.0066 (inactive) | 1.83 | 0.479 (inactive) | -0.179 | -0.483 | -0.0406 | -0.212 |
| COCCOC(=O)N1C(=O)[C@@]2(c3cc(C#CCC(C(=O)OC)C(=O)OC)ccc31)[C@H](C(=O)N1CCc3cc(OC)c(OC)cc3C1)[C@H]1C(=O)O[C@H](c3ccccc3)[C@H](c3ccccc3)N1[C@@H]2c1ccc(OCCO)cc1 | -0.63 | 0.527 | -0.0099 | 0.411 | 1.31 | 1.07 | 1.31 | 1.08 (inactive) | 0.479 | 0.0749 | 1.54 | 1.94 (inactive) | 0.667 (inactive) | 4.23 (inactive) | 2.73 | -0.402 (inactive) | -0.0259 | 1.4 | 1.08 | 0.0961 |
| C=CCC(OC(C)=O)[C@@H]1[C@@H](N(Cc2ccc(-c3cccc(C(F)(F)F)c3)o2)C(=O)c2ccc(C)cc2)c2cc(OCCCO)ccc2N1C(=O)c1ccc2ccccc2c1 (stereo not given in full) | -0.302 | 0.462 | 0.0002 | 0.298 | -0.204 | -0.0678 | 0.273 | 0.0925 (inactive) | 0.0494 | 0.0749 | 0.128 | 0.488 (inactive) | 0.668 (inactive) | 0.742 (inactive) | 0.407 | 1.14 (inactive) | -0.138 | 0.485 | 0.313 | -0.125 |
| CC(C)(C)N1CC=CC23O[C@@H]4C=CCOC(=O)[C@@H]4[C@H]2C(=O)N(CCCCCCO)[C@@H]3C1=O (stereo not given in full) | 0.0157 | -0.511 | -0.178 | -0.447 | -0.947 | -0.574 | 1.36 | 0.212 (inactive) | -0.867 | -0.284 | -0.911 | -1.54 (inactive) | -1.27 (inactive) | -0.369 (inactive) | 1.39 | -0.351 (inactive) | -0.101 | -1.27 | -0.729 | -0.163 |
| COCCOC(=O)N1C(=O)[C@@]2(c3cc(C#CC4=CCCCC4)ccc31)[C@H](c1ccccc1OCCO)N1[C@H](c3ccccc3)[C@H](c3ccccc3)OC(=O)[C@H]1[C@@H]2C(=O)Nc1nc2ccccc2s1 | -0.19 | -0.0036 | -0.0398 | 0.359 | 1.23 | 0.953 | 1.08 | 1.41 (inactive) | 0.513 | 0.0373 | 1.29 | 0.478 (inactive) | 0.615 (inactive) | 1.29 (inactive) | 2.66 | -0.15 (inactive) | 0.0274 | 1.05 | 1.06 | -0.0728 |
